# Test results published in PubChem BioAssay (NCI).
# About 83,000 compounds went through this panel and 20% of them were active in at least one assay; those are over-represented in the sample as a whole.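 Treatment: one concentration, 48 hours, 96-well format. Scoring: percent growth, with anything below 10 considered active.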 A number with no mark means an inactive call. Activity calls are given as the source filed them.
# Tested on: HCT-116 colon
# Assay: NCI-60 one-dose screen, 48 h (100 = growth as untreated, 0 = no growth, -100 = all killed)
# Settings: 10 µM unless noted
# Method: Growth inhibition of the HCT-116 human tumor cell line is measured as a screen for anti-cancer activity. Cells are grown in 96 well plates and exposed to the test compound for 48 hours. Compounds are tested at a single concentration, which is 10^-5 M for most compounds. The reported endpoint is percent growth (GI% or GIPRCNT), where numbers from 0 - 100% represent growth inhibition, and numbers from -100% - 0 represent cell death. For example, a value of 40 represents 60% growth inhibition. A value of 0 means no net growth occurred over the course of the experiment. A value of -40 indicates 40% of cells at the beginning of the experiment died by the end of the experiment. A value of -100 means all cells are dead at the end of the experiment.
# NCI-60 Human Tumor Cell Lines Screen was performed using the standard one-dose NCI protocol, which is described in more detail at https://dtp.cancer.gov/discovery_development/nci-60/default.htm.
# Compounds with GIPRCNT values below 10 were considered active. Activity score was based on GIPRCNT using the following formula: […]
# Score is 0 for GIPRCNT values of 100 or above, 50 for GIPRCNT values of 0, and 100 for GIPRCNT values of -100.
row,SMILES,growth
1,Clc1ccc2c(NC3CCC(N4CCOCC4)CC3)ccnc2c1 (stereo not given),47%
2,CCOC(=O)c1ccc(NC(=O)c2nc(-c3cc(OC)c(OC)c(OC)c3)n(-c3ccc(Cl)cc3)n2)cc1,87.8%
3,COc1ccc(/C=N/NC(=O)c2ccc(-n3cc(-c4ccccc4)nn3)cc2)cc1OC,92.7%
4,CC(=O)O[C@H]1CC2CCC3C(CC[C@@]4(C)C3C[C@H]([N+]3(C)CCCCC3)[C@@H]4OC(C)=O)[C@@]2(C)C[C@@H]1N1CCCCC1 (stereo not given in full),101%
5,COC1=CC(c2ccc[nH]2)=N/C1=C\c1[nH]c(C)c(CC(=O)OCc2ccccc2)c1CCC(=O)OCc1ccccc1,-68.9% (active)
6,O=C(CSc1nc2ccc([N+](=O)[O-])cc2[nH]1)Nc1ccc([N+](=O)[O-])cc1,9.88% (active)
7,CCOC(=O)C/C(=N\Nc1cc(=O)[nH]c2ccc(Br)cc12)C(=O)OCC,99.7%
8,COc1ccc(Nc2ncc(Br)c(NCCCNC(=O)c3cccs3)n2)cc1,26.2%
9,Cc1ccc(/C=C2\COc3ccc(O)cc3C2=O)cc1,59.5%
10,c1cnc2c(-c3nc4ccc5[nH]ncc5c4c4c3CCCC4)c[nH]c2c1,0.564% (active)
11,O=C1/C=C/[C@@H](O)[C@@H]2C[C@@H](O)C[C@H]2/C=C/CCC[C@H](CCc2ccccc2)O1,-73.6% (active)
12,Cn1ccnc1C(=O)/C=C/c1ccc(C(=O)Nc2ccccc2O)cc1,11.6%
13,Cn1cc(-c2csc(-c3c[nH]c4ccccc34)n2)c2cnccc21,-59.7% (active)
14,COc1cccc(CNc2ccc3ncnc(Nc4ccc(F)c(Cl)c4)c3c2)c1,64.9%
15,CCN1C(=O)N(CC)C2C1NN=c1s/c(=C\c3ccccc3F)c(=O)n12 (stereo not given),7.85% (active)
16,O=c1c2cccc3c(N4CCCC4)ccc(c32)c2nc3ccccc3n12,54.7%
17,CS(=O)(=O)Nc1cc(-c2ccc3ncnc(Nc4ccc5c(cnn5Cc5cccc(F)c5)c4)c3c2)cnc1Cl,4.08% (active)
18,CCC(C)N(CCNc1cc(OC)cc2cccnc12)CC(C)C (stereo not given),66.9%
19,COC(=O)c1c(C)nc(C)c2c1C(=O)C(Br)=C(NCc1ccccc1)C2=O,1.86% (active)
20,CN1CCN(c2cc(Nc3cc(C4CC4)[nH]n3)nc(Nc3ccc(CC(=O)NCc4cccc(F)c4)cc3)n2)CC1,8.53% (active)

row,SMILES,growth
1,Cc1ccc2c(Cn3cc(CSc4nc5ccccc5o4)nn3)cc(=O)oc2c1,104%
2,Cc1cn(-c2cc(NC(=O)c3cncc(C#Cc4cnc(N)c5ncccc45)c3)cc(C(F)(F)F)c2)cn1,35.6%
3,CC1(C)CC(=O)C2=C(C1)N(c1ccc(OC(F)(F)F)cc1)C(N)=C(C#N)C2c1ccc(Br)cc1F (stereo not given),46.7%
4,c1cc2c(ccc3[nH]c(-c4ccc5[nH]ncc5c4)c4c(c32)CCCC4)n1,38%
5,CN(C)c1ccc(-c2c(C#N)c(N)nn2C(=O)c2ccc(NC(=O)c3ccccn3)cc2)cc1,90.8%
6,CCOC(=O)c1nn(-c2ccc(S(N)(=O)=O)cc2)c2nc(C)cc(=O)n12,106%
7,COc1ccc2c(c1)CC[C@H](O)/C2=C/c1cc(OC)c(OC)c(OC)c1,2.27% (active)
8,CCCCC1=C(P(=O)(O)O)N[C@H](C(=O)O)CS1,96.5%
9,CCn1c(SCC(=O)N/N=C(\C)c2ccc(Cl)cc2)nc2c1c(=O)n(C)c(=O)n2C,102%
10,NS(=O)(=O)c1ccccc1NC(=O)Nc1nc2ccccc2s1,98.8%
11,Cc1c[n+](Cc2ccc3ccccc3c2)cn1Cc1ccc2ccccc2c1,23.2%
12,COc1ccc2c(c1)c(-c1nc(-c3c[nH]c4ccncc34)cs1)cn2C,-88.3% (active)
13,COc1c(B(O)O)cccc1-c1cc(C)c2c(ccc3[nH]ncc32)n1,41.7%
14,COc1cc(-c2csc(NC(=O)c3ccc(N4CCOCC4)c(C(F)(F)F)c3)n2)cc(OC)c1OC,16%
15,CSc1nc(N)c(NS(=O)(=O)c2ccc(C(C)=O)cc2)c(=O)[nH]1,92.7%
16,O=C(OC(CO)C(=O)NC12CC3CC(CC(C3)C1)C2)c1ccc(Cl)cc1 (stereo not given),90.9%
17,CN(C)c1ccc(C(=O)OCCCCCCl)cc1,96.7%
18,Nc1c(C(=O)Nc2ccccc2C(F)(F)F)sc2nc3c(cc12)CCC3,107%
19,C[C@@H](CO)[C@@H]1CCC=C2CC[C@]3(C)[C@H](CC[C@@H]4[C@@]5(C)CCCNC(C)(C)[C@@H]5CC[C@]43C)[C@H]21,-20.3% (active)
20,Nc1n[nH]c2cccc(C#Cc3cccc(NC(=O)c4cc(F)cc(C(F)(F)F)c4)c3)c12,29.9%
